# According to PubChem BioAssay AID493168 (National Center for Advancing Translational Sciences (NCATS), 2011):
# Inconclusive results are not listed. Calls of active or inactive are those of the source. Calls come from the whole dose curve; as a rule, active = well fitted inhibition curve with a large enough effect; inconclusive = small, poorly fitted or top-dose-only effect, or effect the other way; inactive = flat fitted curve, though single readings scatter.
# Target: Ubiquitin carboxyl-terminal hydrolase 2 (Homo sapiens) (UniProt O75604)
# Test: Confirmation Assay for Inhibitors of Ubiquitin-specific Protease USP2a Using CHOP2 as the Reporter; note: nearly all actives have a fitted effect of over 55% in size;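 for activity change, negative = inhibition: plate controls were DMSO wells for no effect and full inhibition by NEM control for full effect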
# Conditions: USP2 core, Ub-CHOP2 coupled reporter fluorescence; series mostly up to 38.3 µM; activity change, negative = inhibition: at the top concentration
# How it was run: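 Ub-CHOP2 cleavage coupled to reporter activation was read by fluorescence after 60 min at RT, with 25 nM final Ub-CHOP2 and substrate. Enzyme (10 nM final USP2 core) first sat 30 min with compound; data were normalized to NEM and fitted to concentration-response curves.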
# Potency is the fitted concentration of half-maximal effect.
# Ubiquitin carboxyl-terminal hydrolase 2 (Homo sapiens), sequence (O75604 whole entry, looked up): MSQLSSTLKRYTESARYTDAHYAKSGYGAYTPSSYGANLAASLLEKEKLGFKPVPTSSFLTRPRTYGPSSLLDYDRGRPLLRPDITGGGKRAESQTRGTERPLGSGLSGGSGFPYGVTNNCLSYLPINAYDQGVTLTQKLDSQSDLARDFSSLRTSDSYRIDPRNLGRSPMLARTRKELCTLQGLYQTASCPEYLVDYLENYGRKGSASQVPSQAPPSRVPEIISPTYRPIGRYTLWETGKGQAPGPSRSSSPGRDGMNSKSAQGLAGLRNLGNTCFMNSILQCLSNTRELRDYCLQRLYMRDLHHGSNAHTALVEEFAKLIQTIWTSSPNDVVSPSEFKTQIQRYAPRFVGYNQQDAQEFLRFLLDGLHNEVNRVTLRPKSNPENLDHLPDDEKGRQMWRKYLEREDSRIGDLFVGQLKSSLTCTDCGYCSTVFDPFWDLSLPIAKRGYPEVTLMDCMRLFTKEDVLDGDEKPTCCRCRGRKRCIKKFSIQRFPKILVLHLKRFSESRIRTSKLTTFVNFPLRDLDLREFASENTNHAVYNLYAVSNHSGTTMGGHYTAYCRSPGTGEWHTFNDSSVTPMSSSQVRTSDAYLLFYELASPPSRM
Structure (SMILES),"activity change, negative = inhibition",Potency
Clc1ccccc1-c1nnc2sc(-c3cccs3)nn12,-1.13% (inactive),–
CCCc1nc(SCC(N)=O)[nH]c(=O)c1CC,5.12% (inactive),–
CC(C)(C)OC(=O)C[C@H]1C/C=C\C[C@H](CC(=O)N(CCO)Cc2ccccc2)C(=O)NC[C@H](c2ccccc2)OC1=O,3.72% (inactive),–
CN(C)c1cccc(C(=O)NNC(=O)C23CC4CC(CC(C4)C2)C3)c1,-0.517% (inactive),–
CC(=O)O[C@H]1[C@H](O)[C@H](Oc2c(O)c(C)c3c4c2[C@@H](C)CC[C@@H]4[C@@H](C)C[C@H]3C=C(C)C)O[C@@H](C)[C@H]1O,-3.83% (inactive),–
CCOC(=O)C(=O)Nc1nc(-c2ccc3c(c2)CCN3C(=O)C2CC2)c(C)s1,-0.268% (inactive),–
COCc1cc(C)nc(SCC[N+](C)(C)CC(=O)Nc2cccc(C(F)(F)F)c2)c1C#N,-13.5% (inactive),–
COc1ccc(/C=N\NC(=O)c2cc(O)c(O)c(O)c2)cc1COc1ccc(C(=O)OCC(C)C)cc1,–,14.7 µM (active)
O=C(COC(=O)/C=C/c1ccc(Cl)cc1)NC1CC1,0.196% (inactive),–
C=CCOc1cccc(C2C(C(=O)c3ccco3)=C(O)C(=O)N2CCN(CC)CC)c1 (stereo not given),3.3% (inactive),–
CCC(C)NC(=O)C1CN(S(=O)(=O)c2ccccc2)CCN1S(=O)(=O)c1ccccc1 (stereo not given),3.46% (inactive),–
CN(C)CCCN1C(=O)C(=O)/C(=C(/O)c2ccncc2)C1c1cccnc1 (stereo not given),-0.824% (inactive),–
COc1cc(OC)cc(-c2c(C#Cc3ccsc3)c3cc(-c4ccc(OC)c(F)c4)ccc3n2C)c1,4.92% (inactive),–
c1coc(CNC2CCCCCCC2)c1,2.9% (inactive),–
O=C(O)C1CCN1C1CCCCC1 (stereo not given),-1.8% (inactive),–
O=C(/C=C/c1ccc(Cl)c([N+](=O)[O-])c1)Nc1ccc(N2CCCC2)cc1,-14% (inactive),–
O=C(c1ccccc1)N1CCN(C2C3CC4CC(C3)CC2C4)CC1 (stereo not given),5.17% (inactive),–
CC(OC(=O)CN(C)S(=O)(=O)c1ccc(Cl)cc1)C(=O)Nc1ccc(N2CCOCC2)cc1 (stereo not given),0.112% (inactive),–
FC(F)Sc1ccc(NC(=S)NC2CCCCC2)cc1,2.42% (inactive),–
COc1cccc(-c2csc3nnc(SCC(=O)NCc4cccs4)n23)c1,-0.609% (inactive),–

Structure (SMILES),"activity change, negative = inhibition",Potency
COc1ccccc1NC(=O)CSc1nc(O)cc(=O)n1-c1ccccc1OC,-2.53% (inactive),–
Cc1cnc(N)c2c(=O)oc3ccccc3c12,5.48% (inactive),–
O=C(OCc1ccccc1)C1CCCN1C(=O)c1cccs1 (stereo not given),4.71% (inactive),–
COCCCNCCCOc1ccc(C)cc1Br,-2.1% (inactive),–
CCOc1ccc2[nH]c(=O)c(CN(CCc3ccccc3)C(=O)c3cnccn3)cc2c1,-3.4% (inactive),–
O=C(Oc1ccccc1C(=O)Nc1ccccc1)c1ccccc1Br,1.52% (inactive),–
O=C(Cc1cc(=O)[nH]c(=O)[nH]1)NCC1CCCO1 (stereo not given),2.54% (inactive),–
CCOC(=O)N1CCC(NC(=O)c2ccc(OC)c(CN3CC(=O)N4CCCC4C3=O)c2)CC1 (stereo not given),-1.63% (inactive),–
CCCCOC1(c2ccccc2)NC(=S)NN=C1c1ccccc1 (stereo not given),2.46% (inactive),–
Nc1ccccc1S(=O)(=O)NC1=NCCCCC1,2.55% (inactive),–
CN1CCN(CCC(=O)N/N=C/c2cc([N+](=O)[O-])ccc2O)CC1,-3.37% (inactive),–
Cc1cc(/C=C2\C(=N)N3N=C(c4ccco4)SC3=NC2=O)c(C)n1Cc1ccccc1,–,16.5 µM (active)
CCOc1ccccc1C(=O)N[C@H](C(=O)Nc1ccc(OC)c(S(=O)(=O)N2CCOCC2)c1)C(C)C,0.171% (inactive),–
O=C(CSc1ncccc1-c1nc2ccccc2[nH]1)Nc1ccc2c(c1)OCCO2,-2.15% (inactive),–
O=C(NC1CCCCC1)C(c1ccco1)N(C(=O)c1csnn1)c1cccc(F)c1 (stereo not given),-2.74% (inactive),–
CNC(=O)NC(=O)CSc1ccc(NC(C)=O)cc1,-4.02% (inactive),–
Cc1ccc(-c2ccc(CCC(=O)O)n2NC(=O)c2cccs2)cc1,-2.31% (inactive),–
Cc1nn(C)cc1CNC(=O)c1ccc(Br)o1,-0.0545% (inactive),–
Oc1ccc(/C=N/NC(=S)N/N=C/c2ccc(O)cc2)cc1,2.64% (inactive),–
CCCn1nnc(NC(=O)c2cccc(OCC(C)C)c2)n1,2.02% (inactive),–
